# This is a sample that favours compounds with a hit; in the whole collection about 3.9% have one here.
# BH1578 lux ind = inducers of Vibrio cholerae quorum light production without autoinducers, primary screen, BH1578 luxS cqsA deficient, single point. V. cholerae BH1578 lux reporter, luminescence, 6 h. activation, % at 18.7 µM. 0.16% of 350,000 active. AID 588436, 2011; in the data active = activation mostly above about 9.7%, no sharp cut-off
# CCHF vOTU inh-1 = CCHFV vOTU protease inhibitors, primary screen, biochemical, Pep-AMC substrate, fluorescence | Crimean-Congo hemorrhagic fever virus L polyprotein viral ovarian tumor (vOTU) protease … | inhibition, % at 11.5 µM | 0.55% of 370,000 active; also: 0% = vehicle wells with enzyme and 100% = no enzyme wells
# FBA Mtb inh = Mtb FBA enzyme inhibitors, primary screen, biochemical, fluorescence, strain H37Rv; purified M. tuberculosis FBA, fluorescence read-out; inhibition, % at 1 µM; Fructose-bisphosphate aldolase (Mycobacterium tuberculosis (strain ATCC 25618 / H37Rv)), …; 2.3% of 360,000 active; AID 588726, 2011; in the data active = inhibition above about 27%;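 also: 0% = vehicle and 100% = reference inhibitor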
# Target sequence (P9WQA3 whole entry, looked up): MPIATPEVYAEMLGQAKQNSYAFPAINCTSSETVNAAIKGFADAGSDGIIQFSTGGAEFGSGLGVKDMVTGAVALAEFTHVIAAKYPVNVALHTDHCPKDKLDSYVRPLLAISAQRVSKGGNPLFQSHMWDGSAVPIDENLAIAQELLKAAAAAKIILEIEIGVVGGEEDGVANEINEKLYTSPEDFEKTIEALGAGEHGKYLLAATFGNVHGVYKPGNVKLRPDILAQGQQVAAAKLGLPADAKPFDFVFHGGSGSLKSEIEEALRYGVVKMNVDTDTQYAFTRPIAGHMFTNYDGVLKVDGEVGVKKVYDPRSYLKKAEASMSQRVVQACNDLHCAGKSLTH
# GDH-TPI counter = GDH-TPI coupling enzyme inhibitors, primary screen, artefact control for M. tuberculosis FBA inhibitor project, biochemical, absorbance, full deck; GDH-TPI coupled enzyme counterscreen, NADH absorbance; inhibition, % at 4.8 µM; AID 588335, 2011; 1.2% of 360,000 active;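 also: 0% = DMSO wells and 100% = wells lacking the enzyme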
# CCHF vOTU inh-2 = CCHFV vOTU protease inhibitors, confirmation, biochemical, Pep-AMC substrate, fluorescence. inhibition, % at 11.5 µM. Recombinant CCHFV vOTU. AID 686976, 2013. 17% of 1,900 active. shares compounds with CCHF vOTU inh-1
# The depositor's hits bear a star; i = inactive; . = no result given; ! = a repeat was not active. Rule as the data show it, unless noted: active = inhibition above about 30%; inactive = the rest.
SMILES,BH1578 lux ind,CCHF vOTU inh-1,FBA Mtb inh,GDH-TPI counter,CCHF vOTU inh-2
O=C(N[C@@H](Cc1cccnc1)C(=O)N1CCC[C@H]1C(=O)NC1CCCC1)c1ccccc1,.,-5.0,.,.,.
CC(=O)c1cccc(NC(=O)C2(C)Cc3c(-c4cccc(C(F)(F)F)c4)ccnc3O2)c1 (stereo not given),-0.3,33.3*,-0.8,-2.7,4.6
CC(C)(C)OC(=O)N(Cc1ccccc1)Cc1cccc(OCc2cccc(NC(=O)C3CC3)c2)c1,-0.6,32.3*,-3.0,1.9,-11.0
CN(C(=O)CN1C(=O)/C(=C/c2ccc(F)cc2)SC1=S)C1CCS(=O)(=O)C1 (stereo not given),-0.7,4.7,-0.5,19.6,.
CCN(CC1COc2ccccc2O1)C(=S)NCCCN(C)C (stereo not given),i,-7.0,4.1,3.9,.
COC(=O)c1ccc(C(c2c(N)n(Cc3ccccc3)c(=O)n(C)c2=O)N2CCOCC2)cc1 (stereo not given),i,1.1,-4.2,6.2,.
N#Cc1nc(-c2ccc(OCc3ccccc3)cc2)oc1NCc1cccnc1,i,-7.3,7.3,8.4,.
O=C(Nc1ccc(C(=O)O)cc1)/C(=C\C=C\c1ccccc1)NC(=O)c1cccc(Br)c1,i,29.9*,-2.7,42.1*,22.4
COc1ccc(C2Nc3ccccc3NC3=C2C(=O)CC(C)(C)C3)cc1 (stereo not given),-0.4,6.3,2.0,10.7,.
CC(=O)c1ccc2c(c1)C1C=CCC1C(c1ccncc1)N2 (stereo not given),0.9,16.8,-0.1,14.3,.
C[n+]1c(-c2ccccc2)cc2c(=Cc3ccccc3)c3ccccc3n21,i,82.8*,2.3,13.3,78.1*
O=C1C=CC(=O)c2c(O)c(N3CCN(CCO)CC3)c(Cl)c(O)c21,.,101.7*,7.9,12.4,97.8*
CCCC(C(=O)Nc1ccc(C)c(S(=O)(=O)N2CCOCC2)c1)c1ccccc1 (stereo not given),i,10.8,-1.9,-6.5,.
O=C(Nc1nc(-c2ccncc2)cs1)c1ccc(S(=O)(=O)N2CCOCC2)cc1,-1.4,39.1*,-2.5,30.0,-6.8
CCSc1nc(O)cc(=O)[nH]1,1.7,-10.8,-4.1,-3.5,.
COc1ccc(C2C3C(=O)N(N(C)c4ncc(C(F)(F)F)cc4Cl)C(=O)C3ON2C)cc1 (stereo not given),-0.4,8.0,1.4,1.6,.
O=C(c1ccco1)N1CCN(C(=O)c2ccc(CS(=O)c3ccc(Br)cc3)o2)CC1 (stereo not given),-3.0,-9.4,1.0,2.6,.
CCCCCCCCN1C(=O)[C@@H](CC(=O)NCC2CCCCC2)C[C@@]2(C(=O)OC)C1=C[C@H](COCc1ccccc1)O[C@@H]2C,.,31.1*,.,.,-0.1
O=C(NCCCN1CCCC1=O)c1cc(S(=O)(=O)N2CCOCC2)ccc1Cl,i,-10.0,3.5,15.5,.
CCCCCCCCN1C(=O)[C@@H](CC(=O)NCc2cccc(C(F)(F)F)c2)C[C@@]2(C(=O)OC)C1=C[C@H](COCc1ccccc1)O[C@@H]2C,.,32.1*,.,.,23.4
CC(=O)c1ccc(N(C)C)cc1,i,-1.1,0.2,24.9,.
Cc1cc(NC(=O)c2cc(-c3ccc(C)c(C)c3)nc3ccccc23)no1,0.1,-21.6,22.4,4.1,.
O=C(/C=C\Nc1ccccc1Br)c1ccc2c(c1)OCO2,-0.6,31.9*,-0.8,9.3,-5.6
CCOC(=O)Nc1sc(NS(=O)(=O)c2ccc(C)cc2)nc1C,-0.5,29.7*,2.1,7.8,-10.4
CCn1c(=O)c(C(=O)CN(C)CC(=O)Nc2cccc(F)c2)c(N)n(Cc2ccccc2)c1=O,i,29.9*,0.8,-8.2,-16.2
SMILES,BH1578 lux ind,CCHF vOTU inh-1,FBA Mtb inh,GDH-TPI counter,CCHF vOTU inh-2
CC(C)(C)C(=O)Nc1nnc(CCc2ccccc2)s1,1.5,-5.7,1.7,2.6,.
CC(=O)Nc1ccc(S(=O)(=O)NC2=C(N3CCN(C)CC3)C(=O)c3ccccc3C2=O)cc1,-0.2,52.8*,1.7,10.4,29.5*
O=C(Cc1ccc2cccnc2c1)c1ccc(O)cc1O,-2.2,48.1*,-2.5,51.9*,-6.0
Cc1oc2c(c1C(=O)N1CCC(C)CC1)C(=O)c1ccccc1C2=O,.,31.7*,.,.,15.6
CC1=CC(c2ccc(Cl)cc2)n2nc(NC(=O)c3ccccc3)nc2N1 (stereo not given),-0.8,-3.5,14.9,9.7,.
Nc1ccc2c(c1)Cc1cc(N)c(Cl)cc1-2,i,30.6*,3.4,17.9,-9.2
C=C(C)COc1ccc(-c2nc(N)nc(C)c2-c2ccc(OC)cc2)c(O)c1,0.0,8.2,2.2,15.5,.
FC(F)(F)c1cnc(Sc2nc3nccc(-c4ccc(Cl)cc4)n3n2)c(Cl)c1,-1.0,1.2,2.3,-4.2,.
CC1=CC(C)(C)N2C(=O)C(=Nc3ccc(O)cc3)c3cccc1c32,-0.3,81.6*,-0.2,7.6,-10.1
N#Cc1c(-c2ccccc2)nc(SCC(=O)Nc2ccc(OC(F)(F)Cl)cc2)[nH]c1=O,-5.6,31.1*,4.1,8.0,16.1
CCCCC[C@H](C)N1C[C@H](COCc2ccccc2)Oc2cc(N3CCC[C@H]3C(N)=O)ccc2S1(=O)=O,.,28.1,.,.,.
CC[C@@H](CCC1CCCCC1)CN(c1ccccc1)S(C)(=O)=O,.,15.0,.,.,.
Cc1ccc(S(=O)(=O)N2[C@@H](c3ccc(C(C)(C)C)cc3)C(C(=O)O)=CC[C@H]2c2cccc(Cl)c2)cc1,i,37.6*,1.6,3.6,10.8
CCCCC[C@@H]1C=C(C(=O)O)[C@H](c2cccc(C)c2)N1S(=O)(=O)c1ccc(C)cc1,-1.4,31.9*,1.9,9.4,5.1
Cc1cc(SCC(=O)NC2CC2)nc2ccccc12,-1.6,40.4*,0.4,-2.9,-1.5
CCOC(=O)C1=C(CC)Nc2ccccc2N/C1=N\S(=O)(=O)c1ccc(C(=O)OCC)cc1,-0.5,30.2*,0.6,6.2,5.5
O=C(CCCCCN1C(=O)C2C3C=CC(C3)C2C1=O)Nc1ccc2ncccc2c1 (stereo not given),.,68.5*,.,.,18.4
COc1ccc(OC)c(-c2nnc3n2N=C(c2ccc(OC)c(OC4CCCC4)c2)CS3)c1,-0.4,32.3*,5.4,31.9*,22.7
CN(CC(=O)Nc1cccc(F)c1)C(=O)/C=C/c1cn(Cc2ccccc2)nc1-c1cccnc1,i,4.2,-1.5,8.1,.
CCOc1ccc(NC2=CC(=O)C(=O)c3ccccc32)cc1,-2.9,90.6*,-3.7,7.8,44.6*
COc1ccc(S(=O)(=O)NCc2cc(=O)n(C)c(=O)n2C)cc1C,-2.2,-6.5,-5.7,-7.7,.
CN(C)Cc1c[nH]c2nccnc12,-4.5,-20.5,0.8,-7.4,.
C=CCn1c(SCC(=O)Nc2sc3c(c2C#N)CCC(C)C3)nc2cc(C(=O)O)ccc2c1=O (stereo not given),i,2.2,7.0,16.8,.
CCCCCCCCN1C(=O)[C@@H](CC(=O)N2CCN(C(=O)c3ccco3)CC2)C[C@@]2(C(=O)OC)C1=C[C@H](C(C)C)O[C@@H]2C1CC1,.,32.1*,.,.,26.0
COc1cccc(COc2ccc3c(C)cc(=O)oc3c2)c1,-0.5,-3.8,4.4,11.8,.
O=S1(=O)N=C(N(CCO)/N=C/c2ccncc2)c2ccccc21,0.4,30.3*,-0.8,20.4,-8.1
